# Screens deposited in PubChem by National Center for Advancing Translational Sciences (NCATS).
# JMJD2A Tudor inh: inhibitors of human JMJD2A Tudor domain; O75164; AlphaScreen JMJD2A-Tudor / H3K4me3 peptide binding; Potency, µM (doses to about 114 µM), actives largely listed as inhibitors; 390,000 tested, 4.4% active; AID 504339; also: nearly all actives have a fitted effect of over 50% in size
# CtBP-E1A inh: blocks the CtBP interaction with E1A; 340,000 tested, 0.49% active; AlphaScreen GST-E1A/His-CtBP binding, 1536-well; hits give low values; activity change, % (concentration not given with the values); in the data active = activity change below about -65%; inconclusive = mostly about -30% to -63%
#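 AlphaScreen with 125 nM GST-E1A and 125 nM His-CtBP (5X stocks) in Tris pH 8.0, 300 mM NaCl, BSA, Tween 20, TCEP. Compounds preincubated 2 h at 37 deg C, then glutathione donor/nickel acceptor beads added for 1 h at 37 deg C in dark.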
# BAZ2B inh: inhibitors of human BAZ2B bromodomain; Q9UIF8; AlphaScreen BAZ2B-H3K14Ac peptide displacement; Potency, µM (doses to about 114 µM), usual class: inhibitors; 360,000 tested, 4.4% active; AID 504333; also: nearly all actives have a fitted effect of over 60% in size
#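 BAZ2B (50 nM) with biotin-H3(5-23)K14Ac peptide (50 nM) in PBS pH 7.4, 0.01% Tween-20, preformed 30 min, then compound 30 min at room temperature; top concentration 110uM. AlphaScreen streptavidin donor/nickel chelate acceptor beads (10 ug/mL final), 20 min dark, signal read.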
# Six1-Eya2 blk: blocks human Six1 binding to Eya2. Q15475+O00167. AlphaScreen GST-Six1/His-Eya2 binding, biochemical; hits give low values. activity change, % (test concentration not listed). 360,000 tested, 0.56% active. AID 651725; in the data active = activity change below about -65%; inconclusive = mostly about -30% to -63%
#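 AlphaScreen luminescence read after one hour at 37 °C in darkness. Pin-transferred compounds met GST-Six1 and His-Eya2 protein (5X stock 250 nM/500 nM) plus glutathione donor and Ni-chelate acceptor beads (5X, 50 ug/mL).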
# G9a block: G9a (human) methyltransferase inhibition | Q96KQ7 | G9a H3K9 monomethylation, AlphaScreen, 2 h | Potency, µM (highest dose often 102 µM), actives largely listed as inhibitors | 350,000 tested, 8.8% active | AID 504332; also: nearly all actives have a fitted effect of over 75% in size
#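 Readings reflect AlphaScreen signal from monomethyl-H3K9 antibody detection. HMT at 20 nM; substrate b-H3K9 500 nM; cofactor SAM 20 uM; 2 h RT reaction; compounds tested as titrations in qHTS with 15 min preincubation.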
# HP1b binding inh: HP1-beta chromodomain-methylated histone interaction inhibition. 390,000 tested, 0.56% active. Potency, µM (doses to about 114 µM), usual class: inhibitors. AlphaScreen HP1-beta / biotin-H3K9me3 peptide binding. P83916. AID 540317; also: nearly all actives have a fitted effect of over 70% in size
#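 Compound inhibition of the preformed complex between 50 nM HP1-beta and 50 nM biotinylated H3K9me3 peptide was read by AlphaScreen. Buffer was PBS pH 7.4 with 0.01% Tween-20. Incubations ran 30 min at room temperature, with 10 ug/mL donor/acceptor beads.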
# A number is an active result; – = inactive; ? = inconclusive; · = no result given; [ ] = remark or other dose. The list is not random: actives were taken first. Their share in the collection is about 10%. Unless noted, calls follow the shape of the dose curve; as a rule, active = well fitted inhibition curve with a large enough effect; inconclusive = small, poorly fitted or top-dose-only effect; inactive = no such curve, though single readings can be large or run the other way.
SMILES,JMJD2A Tudor inh,CtBP-E1A inh,BAZ2B inh,Six1-Eya2 blk,G9a block,HP1b binding inh
COC(=O)C1(CO)NC(c2cccs2)C2C(=O)N(c3ccccc3)C(=O)C21 (centres undefined),–,–,–,–,–,–
O=S(=O)(Cc1ccccc1)N(O)c1ccccc1,–,–,?,–,20µM,–
C[C@@H]1CCCN1[C@H]1CS(=O)(=O)N[C@@H]1COCc1ccccc1,·,–,·,–,·,·
CCC(C)c1ccc(S(=O)(=O)N2CCN(c3ccccn3)CC2)cc1 (centres undefined),–,–,–,–,·,–
COc1cc2ncnc(NCc3cccc(Cl)c3)c2cc1OC,–,–,–,–,39.8µM,–
CCN(Cc1nc2cc(Cl)ccc2c(=O)[nH]1)C(=O)c1ccc(C)c(NC(=O)c2ccco2)c1,–,–,–,–,–[12.7 µM],–
O=C(c1ccc2c(c1)N(Cc1cccc(Cl)c1)C(=O)c1ccccc1S2(=O)=O)N1CCN(Cc2ccccc2)CC1,–,·,–,·,–,–
CC(=O)C1=C(c2ccccc2)NC(=S)NC1c1cc(Cl)c(OC(C)C)c(Cl)c1 (centres undefined),–,–,–,–,–,?
Cn1cc(C(=O)N2CCCCC2)c(=O)c2cc(S(=O)(=O)N3CCCC3)ccc21,–,–,–,–,–,–
COc1ccc(Nc2nc(S(=O)(=O)c3ccc(C)cc3)c(Cl)s2)cc1,?,–,–,–,44.7µM,–
COc1ccc(/C=C(\NC(=O)c2ccccc2)C(=O)OC[C@@H]2CCC[N+]3(C)CCCCC23)cc1OC (some centres undefined),16µM,–,–,–,–,?
COc1ccccc1CNC(=O)c1ccc2[nH]c(C)c(C)c2c1,?,·,50µM,·,?,?
CCN(c1ccccc1C)S(=O)(=O)c1nnc(NC(=O)c2ccc(OC)c(OC)c2)s1,–,·,–,·,–,–
CC(NS(=O)(=O)c1ccc(OCC(=O)NCc2ccccn2)cc1)c1ccccc1 (centres undefined),–,–,–,–,–,–
Cc1ccccc1N=Nc1c(C)[nH]n(-c2ccccc2)c1=O,?,–,?,–,2.2µM,35µM
C=CCN(CC=C)CCCOc1ccc(C)cc1OC,0.32µM,–,25µM,–,25µM,?
O=[N+]([O-])c1ccc(-c2ccc(/C=N/Nc3nc(NCc4ccccc4)nc(N4CCOCC4)n3)o2)cc1,–,–,?,–,25µM,–
COc1cc(/C=C2/C(=N)N3C(=NC2=O)SN=C3S(C)(=O)=O)ccc1OC(=O)c1ccco1,?,·,?,–,?,–
COC(=O)c1ccc(C(=O)O)nc1,13µM,–,18µM,?,·,?
C=Cc1ccc(CSc2nc(-c3ccc(Cl)cc3)nc3c2Cc2c(CO)cnc(C)c2O3)cc1,–,·,–,·,–,–
Cc1ccsc1/C=C1/SC(=O)N(CC(=O)N2CCOCC2)C1=O,–,–,–,–,–,–
CC(C)c1ccc(CNc2nc(-c3ccco3)nn2S(=O)(=O)c2ccc3ccccc3c2)cc1,–,·,?,·,–,–
COc1ccc(NC(=O)c2ccc(NC(=O)CSc3nccc(=O)[nH]3)cc2)cc1,?,–,56µM,–,?,–
CC(=O)c1cccc(NC(=O)c2nc(-c3ccccc3)oc2C)c1,–,–,–,–,–,–
CN(CC(=O)Nc1ccccc1C(F)(F)F)C(=O)c1cc(-c2cccs2)nn1-c1ccccc1,–,–,–,–,–[0.501 µM],–
SMILES,JMJD2A Tudor inh,CtBP-E1A inh,BAZ2B inh,Six1-Eya2 blk,G9a block,HP1b binding inh
CC1(c2ccc(OC(F)F)cc2)NC(=O)N(CC(=O)Nc2ccc(N3CCCCC3)cc2)C1=O (centres undefined),?,–,?,–,7.1µM,?
COc1ncc2nc(-c3ccccc3)c(=O)n(CCC#N)c2n1,·,·,·,·,–[0.501 µM],·
O=C(NCCS(=O)(=O)N1CCN(c2ccccc2)CC1)c1ccccc1F,–,–,–,–,–,–
COc1ccc(NC(=O)C(c2ccccc2)n2c(=O)c(-c3cc4ccccc4[nH]3)nc3ccccc32)cc1 (centres undefined),·,–,·,–,·,·
COc1c(F)c(F)c(C(=O)Nc2ccc(N3CCN(Cc4ccccc4)CC3)cc2)c(F)c1F,–,–,–,–,18µM,–
O=C(Nc1ccc(Oc2ccccc2)nc1)C1CCCCN1Cc1ccc(OCCO)cc1 (centres undefined),–,·,–,–,?,–
C=CCn1c(SCC(=O)Nc2cc(C)on2)nnc1-c1ccncc1,·,–,·,–,·,·
COc1ccccc1CN1CC(C(=O)N(C)Cc2[nH]c3ccccc3c2C)CCC1=O (centres undefined),–,–,–,–,–,–
Cc1cc(NC(=O)CSc2nnc(-c3ccncc3)n2N)ccc1Br,79µM,–,–,–,35µM,–
CCC(C)n1c(-c2cccc(S(=O)(=O)N(CC)CC)c2)n[nH]c1=S (centres undefined),10µM,–,–,–,8.9µM,–
CCOc1ccc(/C=C2/SC(=O)NC2=S)cc1,?,–,?,–,?,–
COc1cc(/C=N/n2c(-c3n[nH]c4c3CCC4)n[nH]c2=S)ccc1O,3.16µM,–,–,–,?,?
Cc1nn(Cc2ccc(C(=O)Nc3nccs3)cc2)c(C)c1Cl,–,–,–,–,45µM,–
CCOc1ccc2c(c1)-c1c(ssc1=S)C(C)(C)N2,25.1µM,?,10µM,?,10µM,?
COc1ccc(C(CCN2CCN(c3ccccc3)CC2)c2c(O)cc(OC)cc2OC)cc1 (centres undefined),15.8µM,–,28.2µM,?,–[12.7 µM],–
COc1cccc(C2=Nn3c(nnc3-c3ccc(OC)c(OC)c3)SC2)c1,–,·,·,·,·,·
Cc1c(NC(=O)CSc2nnnn2-c2ccc(F)cc2)c(=O)n(-c2ccccc2)n1C,–,–,–,–,–,–
NNc1nc2ccccc2nc1C(F)(F)F,–[11.4 µM],·,–,–,8.9µM,–
O=C(Nc1cccc(Cl)c1)c1c(NC(=O)C(F)(F)F)sc2c1CCCC2,79µM,·,50µM,·,4µM,?
COc1cccc(C(=O)NCCS(=O)(=O)N2CCN(C(=O)c3ccco3)CC2)c1,–,–,–,–,14.1µM,–
Cc1ccc(NC(=O)c2nccnc2C(=O)O)cc1C,–,–,?,–,45µM,–
CCCN(CCC)Cc1cc(=O)oc2cc(OC)ccc12,·,–,·,–,·,·
COC(=O)c1ccc(OC(=O)CS(=O)c2ccccc2[N+](=O)[O-])cc1 (centres undefined),–,–,–,–,·,–
Cc1c(CC(=O)O)c(=O)oc2c(C)c3occ(-c4ccccc4)c3cc12,–,–,–,-77,?,–
COc1ccc(OC)c(-n2c(-c3ccc(S(C)(=O)=O)cc3)cc(C=O)c2C)c1,–,–,?,–,?,–
